In publication PMC5540273 (PLoS ONE, 2017):

How the values were obtained:
Details in all cases: concentration: 1 μM,replicates: in singlicate; n = 1
CSNK1G1 = tested on: CSNK1G1
CSNK1G2 = tested on: CSNK1G2
CSNK1G3 = tested on: CSNK1G3
CSNK2A1 = tested on: CSNK2A1
CSNK2A2 = tested on: CSNK2A2
CTK = tested on: T1, CTK
T1 construct: gene MATK

DAPK1 = tested on: DAPK1
DAPK2 = tested on: DAPK2
DAPK3 = tested on: DAPK3
DCAMKL1 = tested on: T2, DCAMKL1
T2 construct: gene DCLK1

DCAMKL2 = tested on: T3, DCAMKL2
T3 construct: gene DCLK2

DCAMKL3 = tested on: T4, DCAMKL3
T4 construct: gene DCLK3

DDR1 = tested on: DDR1
DDR2 = tested on: DDR2
DLK = tested on: T5, DLK
T5 construct: gene MAP3K12

DMPK2 = tested on: T6, DMPK2
T6 construct: gene CDC42BPG

DMPK = tested on: DMPK
DRAK1 = tested on: T7, DRAK1
T7 construct: gene STK17A

DRAK2 = tested on: T8, DRAK2
T8 construct: gene STK17B

DYRK1A = tested on: DYRK1A
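Note: KINOMEscan kinase panel screen.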

Structure (SMILES)	%Inh (CSNK1G1) [%]	%Inh (CSNK1G2) [%]	%Inh (CSNK1G3) [%]	%Inh (CSNK2A1) [%]	%Inh (CSNK2A2) [%]	%Inh (CTK) [%]	%Inh (DAPK1) [%]	%Inh (DAPK2) [%]	%Inh (DAPK3) [%]	%Inh (DCAMKL1) [%]	%Inh (DCAMKL2) [%]	%Inh (DCAMKL3) [%]	%Inh (DDR1) [%]	%Inh (DDR2) [%]	%Inh (DLK) [%]	%Inh (DMPK2) [%]	%Inh (DMPK) [%]	%Inh (DRAK1) [%]	%Inh (DRAK2) [%]	%Inh (DYRK1A) [%]
O=C(NOCC1CC1)c1cc(Br)c(F)c(F)c1Nc1ccc(I)cc1Cl	0	0	9	14	6	0	29	0	0	22	2	0	0	22	0	0	0	0	0	0
COc1cc(Nc2nccc(N3CCC(NC(=O)c4cccc(C#N)c4)C3)n2)cc(OC)c1OC (centres unmarked) [GSK1379751]	0	0	7	0	0	0	0	0	6	5	0	0	0	24	30	1	0	20	4	0
O=C(Nc1n[nH]c2cc(-c3ccco3)ccc12)C1CC1 [SB-737447]	0	0	15	31	68	34	0	7	10	7	1	0	0	0	0	0	0	27	0	16
CC(=O)c1c(-c2ccncc2)[nH]c(-c2ccncc2)c1C [GW493036]	84	98.6	98.6	0	8	0	0	0	19	25	3	0	67	0	0	0	23	44	76	99.9
Cn1ccc2ncnc(Oc3ccc(NC(=O)Nc4ccnc(C(F)(F)F)c4)c(Cl)c3)c21	0	9	0	0	10	0	7	0	0	4	0	0	100	99.6	0	0	0	0	3	13
CC(C(=O)NC1CCN(c2ccnc(Nc3ccc(F)cc3)n2)C1)c1ccc(Cl)cc1 (centres unmarked) [GSK1379713]	0	0	18	1	0	0	0	0	0	0	12	9	14	11	19	0	0	6	0	10
N#Cc1cccc(C(=O)NC2CCN(c3ccnc(Nc4ccc(F)cc4)n3)C2)c1 (centres unmarked) [GSK1379708]	0	4	6	0	0	0	0	0	11	0	9	9	0	0	35	0	0	0	4	21
CCOC(=O)N1CCC(n2cnc(-c3ccc(F)cc3)c2-c2ccnc(N)n2)CC1 [SB-219952]	4	12	0	19	9	0	25	0	0	22	15	18	83	60	0	39	22	0	0	2
Cl.Cl.NC[C@H](CC1CCCCC1)NC(=O)c1ccc(-c2ccnc3[nH]ccc23)s1 [GSK1581428]	29	72	64	8	0	9	49	12	32	0	17	0	0	8	85	100	99.7	94.9	0	54
COc1cccc(CNC(=O)NC2CCN(c3ccnc(Nc4cc(OC)c(OC)c(OC)c4)n3)C2)c1 (centres unmarked) [GSK1379765]	0	0	27	3	0	0	0	0	14	19	8	0	1	19	61	69	0	0	0	19
CCCC(=O)Nc1n[nH]c2ncccc12 [SB-601436]	0	0	7	1	0	30	0	0	0	0	0	0	0	0	0	0	0	2	0	0
COc1cc2ncn(-c3cc(OCC4CCCCC4)c(C(N)=O)s3)c2cc1OC [GSK204559]	12	9	32	1	22	0	35	30	64	2	25	0	0	0	31	7	0	0	0	21
CN(c1cccc(CNc2nc(Nc3ccc4c(c3)CC(=O)N4)ncc2C(F)(F)F)c1)S(C)(=O)=O	0	5	16	35	44	0	35	0	1	55	9	86	43	3	4	0	0	99.4	97.5	74
O=C(Nc1cccc(Oc2ccc3nccn3n2)c1)Nc1cccc(C(F)(F)F)c1	0	0	26	0	3	49	14	0	0	0	15	0	99.3	97.8	3	15	0	0	0	0
Cc1ccc(CC(=O)N2CCc3cc(-c4cn(C)c5ncnc(N)c45)ccc32)cc1 [GSK2634758]	30	26	26	0	0	0	0	5	0	0	0	0	61	44	21	68	15	0	0	0
C[C@@H](Oc1cc(-n2cnc3cc(-c4ccncc4)ccc32)sc1C(N)=O)c1ccccc1Cl [GSK479719]	13	0	23	0	35	21	61	30	22	0	3	0	0	0	0	0	0	0	0	57
